FBPA coupling cs – qHTS Assay for Inhibitors of Fructose-1,6-bisphosphate Aldolase from Giardia Lamblia: Coupling assay counterscreen; coupling enzyme system counterscreen, AmpLite Red fluorescence; activity change, negative = inhibition, % at 58.2 µM, hits read low; 290,000 tested, 0.67% active; in the data active = activity change below about -30%
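Counterscreen lacking aldolase: glyceraldehyde-3-phosphate coupling-enzyme reagent preincubated 10 min at RT with compound (at 57.5 uM final), then substrate/coupling system with AmpLite Red added; fluorescence read at 525/598 nm after 20 min RT.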
Tau fibril ThT – qHTS for Inhibitors of Tau Fibril Formation, Thioflavin T Binding; 270,000 tested, 2.1% active; recombinant tau K18 P301L, heparin-induced fibrillization, ThT fluorescence; Microtubule-associated protein tau (Homo sapiens), P10636; Potency, µM (series often up to 57.4 µM), without a hit: at the top dose activity, negative = inhibition, actives largely listed as inhibitors; note: potency is the fitted concentration of half-maximal effect; nearly all actives have a fitted effect of over 55% in size
Target sequence (P10636 561-689 P618L limits assumed): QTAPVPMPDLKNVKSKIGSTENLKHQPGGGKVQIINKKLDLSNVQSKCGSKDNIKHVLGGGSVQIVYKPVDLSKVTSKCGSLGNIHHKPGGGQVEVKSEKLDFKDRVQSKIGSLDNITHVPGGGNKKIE
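Using a mix of unlabeled (15 uM) and Alexa 594-labeled (0.24 uM) tau K18 P301L, heparin-triggered fibrillization over 6 hr at 37 C was scored by ThT fluorescence.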
Tau fluor counter – Counterscreen qHTS for Inhibitors of Tau Fibril Formation, Fluorescence Polarization. Potency, µM (series often up to 57.7 µM), without a hit: top-dose activity change, negative = decrease. 280,000 tested, 0.93% active. AID 1463, 2008. tau K18 P301L (four-repeat tau fragment) Alexa594 fluorescence, heparin fibrillization; note: potency is the fitted concentration of half-maximal effect; nearly all actives have a fitted effect of over 55% in size
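Human K18 P301L tau (15 uM unlabeled plus 0.24 uM Alexa 594-labeled, final) in 100 mM sodium acetate pH 7 was mixed with compound and 20 uM heparin and incubated 6 hr at 37 C.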
Sfp PPTase inh – qHTS Assay for Inhibitors of Bacillus subtilis Sfp phosphopantetheinyl transferase (PPTase); Biochemical Sfp PPTase activity, qHTS; Potency, µM, for inactives: largest response in the series, negative = inhibition, most hits filed as inhibitors; 310,000 tested, 3.5% active;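 note: the enzyme is Sfp with the accession as filed and its product quenches rhodamine fluorescence; potency is the fitted concentration of half-maximal effect; 0% = enzyme reaction without inhibitor and -100% = no enzyme wells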
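Fluorescence-quenching assay with 15 nM Sfp, 5 uM rhodamine-CoA and 12.5 uM BHQ-2-labelled ybbR peptide in pH 7.6 Hepes/MgCl2 buffer. Enzyme was pre-incubated with compound for 15 min at room temperature. Rate was taken from the 30-min fluorescence change (525/598 nm).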
Tau fibril FP – qHTS for Inhibitors of Tau Fibril Formation, Fluorescence Polarization; Microtubule-associated protein tau (Homo sapiens), P10636; K18 P301L tau heparin fibrillization, Alexa594 FP, 6 h; Potency, µM (titrated, usually from 57.7 µM), without a hit: at the top dose activity, negative = inhibition, usual class: inhibitors; 280,000 tested, 0.39% active; AID 1468, 2008; note: potency is the fitted concentration of half-maximal effect; nearly all actives have a fitted effect of over 55% in size
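Human tau K18 […] P301L fragment, 15 uM unlabeled plus 0.24 uM Alexa 594-labeled tau (final), with compound and 20 uM heparin in 100 mM sodium acetate pH 7; 6 hr at 37 C, then Alexa 594 FP read.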
* marks the source's active call; other numbers are inactive results; [ ] = another dose, or the depositor's remark. Most compounds without a hit are left out; they make up all but 5.2% or so of the library. Unless noted, calls come from the whole dose curve; as a rule, active = well fitted curve in the direction sought with a large enough effect; inconclusive = small, poorly fitted or top-dose-only effect, or another doubt; inactive = no such curve, though single readings can be large; an effect the other way counts as inactive or inconclusive. Unless noted, % is set by controls: 0 for no effect and ±100 for the full control effect.

Cc1ccc(C)c(-n2c(SCC(=O)NCC3CCCO3)nnc2-c2ccoc2C)c1 (stereo unspecified) was read as FBPA coupling cs 10, Tau fibril ThT inconclusive, Tau fluor counter -15%, Sfp PPTase inh inconclusive and Tau fibril FP 28µM*.
`CCOC(=O)c1ccc(NC(=S)N2CCSC2c2ccc(Cl)cc2)cc1` (stereo unspecified) gave FBPA coupling cs 1, Tau fibril ThT -10%, Tau fluor counter inconclusive, Sfp PPTase inh 16% and Tau fibril FP inconclusive.
Screening COc1ccc2cc(CNc3ccc(C)cc3)c(=O)n(CC(=O)Nc3ccc(OC)c(Cl)c3)c2c1 returned Tau fibril ThT 3%, Tau fluor counter inconclusive and Tau fibril FP inconclusive.
For O=C(NN1C(=O)/C(=C/c2cccs2)SC1=S)c1ccccc1 the results were FBPA coupling cs 0, Tau fibril ThT inconclusive, Tau fluor counter -29%, Sfp PPTase inh -4% and Tau fibril FP -3%.
O=C1/C(=C\c2cccnc2)SC(=S)N1C1CCS(=O)(=O)C1 (stereo unspecified) was read as FBPA coupling cs 0, Tau fibril ThT inconclusive, Tau fluor counter -2%, Sfp PPTase inh 79µM* and Tau fibril FP -2%.
CCOC(=O)CCN1C(=O)[C@H]2[C@H]3[C@H](O)[C@H](O)C/C(=N/NC(=O)OCC)[C@H]3CC[C@@H]2C1=O was read as FBPA coupling cs 9, Tau fibril ThT -1%[11.5 µM], Tau fluor counter -2%[11.6 µM], Sfp PPTase inh 13% and Tau fibril FP -5%[11.6 µM].
O=[N+]([O-])c1ccc(N2CCCC2)cc1N1CCCC1 was read as FBPA coupling cs -2, Tau fibril ThT 18µM*, Tau fluor counter -18%, Sfp PPTase inh -8% and Tau fibril FP 0%.
Screening Cc1occc1C(=O)N=Nc1c(O)n(C)c2ccccc12 returned FBPA coupling cs 5, Tau fibril ThT inconclusive, Tau fluor counter 5%, Sfp PPTase inh 0% and Tau fibril FP -4%.
Screening CN1CCN(CCOCCOc2ccc(Br)cc2Cl)CC1 returned FBPA coupling cs -3 and Sfp PPTase inh 56µM*.
`C/C(Cn1nnc([N+](=O)[O-])n1)=N\NC(=O)c1ccccc1` gave FBPA coupling cs -40*, Tau fibril ThT -6%, Tau fluor counter -3%, Sfp PPTase inh -4% and Tau fibril FP -2%.
`COc1ccc(C(=O)Nc2nc3ccc(OC)cc3s2)cc1` gave FBPA coupling cs -4 and Sfp PPTase inh -6%.
For c1coc(-c2ncc[nH]2)c1 the results were FBPA coupling cs -13, Tau fibril ThT -9%, Tau fluor counter -2%, Sfp PPTase inh -26% and Tau fibril FP -1%.
For CC(N)(C(=O)O)c1ccc(P(=O)(O)O)cc1 (stereo unspecified) the results were Tau fibril ThT 0%, Tau fluor counter -4%, Sfp PPTase inh 0% and Tau fibril FP -2%.
Screening C=CCNC(=O)c1ccc(-c2cccc([N+](=O)[O-])c2)o1 returned FBPA coupling cs 1, Tau fibril ThT inconclusive, Tau fluor counter -12%, Sfp PPTase inh 18% and Tau fibril FP 8%.
O=C(CSc1n[nH]c(-c2ccco2)n1)Nc1sc2c(c1C(=O)Nc1ccccc1)CCCC2 was read as FBPA coupling cs 3, Tau fibril ThT -1%, Tau fluor counter inconclusive, Sfp PPTase inh 35µM* and Tau fibril FP -12%.
`CCCC[n+]1c2ccccc2cc2ccccc21` gave FBPA coupling cs 0 and Sfp PPTase inh inconclusive.
`O=C(CCCN1C(=O)CCC1=O)Nc1ccc(Br)cc1F` gave FBPA coupling cs -2, Tau fibril ThT -20%, Tau fluor counter -15%, Sfp PPTase inh 12% and Tau fibril FP -12%.
Screening O=C1C(Cl)=C(Nc2ccccc2)C(=O)c2ccccc21 returned FBPA coupling cs -33*, Tau fibril ThT 3.2µM*, Tau fluor counter 3.5µM*[quencher], Sfp PPTase inh 1% and Tau fibril FP inconclusive.
Screening COC(=O)c1ccc(C(NC(=O)OCc2ccccc2)/C(I)=C/[C@@H](C)C(=O)NCc2ccncc2)cc1 (stereo partly specified) returned FBPA coupling cs 0, Tau fibril ThT inconclusive, Tau fluor counter -12%, Sfp PPTase inh inconclusive and Tau fibril FP 1%.
O=C1NC(=O)/C(=C/c2ccc(-c3cc(C(=O)O)ccc3Cl)o2)S1 was read as FBPA coupling cs 0 and Sfp PPTase inh 32µM*.
`COC(=O)[C@H]1[C@H]2C[C@@H]3c4[nH]c5ccccc5c4CCN3C[C@H]2C[C@@H](OC(=O)c2cc(OC)c(OC)c(OC)c2)[C@@H]1OC` gave Sfp PPTase inh 29%.
For CCCN(C(=O)c1sc2nc3n(c(=O)c2c1C)CCCC3)c1ccccc1C the results were Tau fibril ThT -14%, Tau fluor counter -11% and Tau fibril FP -16%.
Screening O=C(CCl)Nc1nc(-c2ccco2)c(-c2ccco2)s1 returned FBPA coupling cs -4, Tau fibril ThT inconclusive, Tau fluor counter 13µM*[quencher], Sfp PPTase inh 45µM* and Tau fibril FP -6%.
Screening COc1cc(NC(=O)CCNS(=O)(=O)c2ccc3c(c2)CCN3C(=O)C2CC2)cc(OC)c1 returned Tau fibril ThT -9%, Tau fluor counter -18% and Tau fibril FP -5%.
`COc1ccc(OC)c(NC(=O)c2ccc(CN(c3cc(Cl)ccc3C)S(=O)(=O)c3ccccc3)cc2)c1` gave FBPA coupling cs -30, Tau fibril ThT -9%, Tau fluor counter -29%, Sfp PPTase inh 79µM* and Tau fibril FP -13%.
`O=C(NCc1n[nH]c(=S)n1-c1ccccc1)c1ccc(S(=O)(=O)N2CCOCC2)cc1` gave FBPA coupling cs 2, Tau fibril ThT -4%, Tau fluor counter -2%, Sfp PPTase inh -15% and Tau fibril FP 0%.
Screening O=C1/C(=C\c2ccc(O)c(O)c2)N=C2CCCCCN12 returned FBPA coupling cs -4, Tau fibril ThT inconclusive, Tau fluor counter -24%, Sfp PPTase inh 56µM* and Tau fibril FP -5%.
COc1ccc(Nc2ncc(C(=O)N3CCN(c4ccc(F)cc4)CC3)c3ccccc23)cc1 was read as FBPA coupling cs -3, Tau fibril ThT inconclusive, Tau fluor counter 13µM*[quencher], Sfp PPTase inh 11% and Tau fibril FP inconclusive.
Screening N#CC1=C(N)C(C#N)(C#N)[C@H](c2cccnc2)[C@H]2CN(C(=O)OCc3ccccc3)CC=C12 returned FBPA coupling cs 0, Tau fibril ThT 16µM*, Tau fluor counter -16%, Sfp PPTase inh -20% and Tau fibril FP inconclusive.
`CO[C@H]1C[C@@H]2CC[C@@H](C)[C@@](O)(O2)C(=O)C(=O)N2CCCC[C@H]2C(=O)O[C@H]([C@H](C)C[C@@H]2CC[C@@H](O)[C@H](OC)C2)CC(=O)[C@H](C)C=C(C)[C@@H](O)[C@@H](OC)C(=O)[C@H](C)C[C@H](C)C=CC=CC=C1C` gave FBPA coupling cs -2, Tau fibril ThT inconclusive, Tau fluor counter 6%, Sfp PPTase inh 79µM* and Tau fibril FP inconclusive.
